Screens: PubChem BioAssay, several laboratories
A3A deaminase = human APOBEC3A DNA deaminase inhibition | recombinant A3A, FAM/TAMRA ssDNA deamination fluorescence | 330,000 compounds, 0.41% hits | P31941 | inhibition, % at 20 µM;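 active = at least 40% inhibition at 20 µM here, with at most 30% in a related deaminase screen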;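 note: plate controls were A3A with DMSO for no effect and wells lacking A3A enzyme for full effect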
ADAM10 inh = ADAM10 inhibition, QFRET primary screen; inhibition, % at 7 µM; 370,000 compounds, 0.62% hits; O14672; recombinant ADAM10, EDANS/DABCYL FRET peptide cleavage, 3 h; AID 720582;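 active = inhibition above a per-campaign cutoff equal to the mean of compounds falling between control-based bounds plus 3 SD, cut at about 20% in these data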;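 note: 0% = DMSO wells while the 100% control is not disclosed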
A3G deaminase = blocks human APOBEC3G single-stranded DNA deamination | inhibition, % at 20 µM | AID 493012 | 330,000 compounds, 0.28% hits | recombinant A3G, ssDNA deamination FAM/TAMRA fluorescence | Q9HC16;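 active = inhibition of at least 40% at 20 µM, with no more than 30% in the related APOBEC3A deaminase screen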;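 note: plate controls were DMSO wells with A3G for no effect and wells lacking A3G enzyme for full effect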
ADAM17 inh = ADAM17 inhibition, QFRET primary screen; P78536; recombinant ADAM17, EDANS/DABCYL FRET peptide cleavage; inhibition, % at 6.95 µM; 370,000 compounds, 0.83% hits;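 active = inhibition above the mean of compounds lying between control limits plus 3 SD, set per campaign, cut at about 8.5% in these data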;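 note: 0% = DMSO-only wells as the low control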
NRP1-CendR mod = modulators of CendR peptide binding to human neuropilin-1; O14786; inhibition, % at 25 µM; 360,000 compounds, 0.85% hits; FAM-RPARPAR peptide binding to NRP-1, fluorescence polarization;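 active = inhibition or corrected inhibition above about 18%, plus a signal ratio from 0.5 to 1.5, limit read from the data, passing the limit was not always enough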
A3G conf = APOBEC3G (human) deaminase inhibition, confirmed; shares compounds with A3G deaminase; recombinant A3G ssDNA deaminase, UDG/FAM-TAMRA fluorescence; inhibition, % at 20 µM; 890 compounds, 72% hits; AID 493152;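 active = inhibition reaching a set limit in any replicate at 20 µM, the limit being 80% of the first screen's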
UDG A3G counter = E. coli UDG inhibition in APOBEC3G counter-screen. 710 tested, under 10 active. shares compounds with A3G deaminase. UDG counterscreen, FAM/TAMRA oligo fluorescence. inhibition, % at 20 µM;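 active = compounds giving 40% or more inhibition at 20 µM in any one of the three replicates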;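 note: plate controls were DMSO wells with UDG and oligo for no effect and DMSO wells lacking both for full effect; inhibitors lower the FAM signal released by uracil excision and alkaline cleavage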
Numbers without * were called inactive. Most compounds without a hit are left out; they make up all but 2.4% or so of the library.

For Cc1c(OCC(=O)NCc2ccccn2)ccc2c3c(c(=O)oc12)CCCC3 the results were A3A deaminase -4, ADAM10 inh -19, A3G deaminase -2, ADAM17 inh -9 and NRP1-CendR mod -4.
N#C/C(=C\c1ccc(O)c(O)c1)C(=O)Nc1cccc2ncccc12 was read as A3A deaminase 8, ADAM10 inh -385, A3G deaminase 52*, ADAM17 inh -151, NRP1-CendR mod -50, A3G conf 59* and UDG A3G counter -2.
CCS(=O)(=O)c1ccc2oc(Nc3ccc(OC)cc3)nc2c1 was read as A3A deaminase 3, ADAM10 inh -4, A3G deaminase 1, ADAM17 inh -1 and NRP1-CendR mod 0.
Screening COc1cc(Cl)c(S(=O)(=O)N2CCCC2)cc1Cl returned A3A deaminase -4, ADAM10 inh 11, A3G deaminase -13, ADAM17 inh 1 and NRP1-CendR mod 2.
Screening COc1ccc(C(=O)OCCc2ccc(O)cc2)cc1 returned A3A deaminase 0, ADAM10 inh 6, A3G deaminase -2, ADAM17 inh 1 and NRP1-CendR mod 9.
Screening CCOC(=O)c1sc(NC(=O)CSc2n[nH]c(-c3ccccc3)n2)c(C#N)c1C returned A3A deaminase 2, ADAM10 inh -22, A3G deaminase 47*, ADAM17 inh -13, NRP1-CendR mod -14, A3G conf 32* and UDG A3G counter -2.
CC(=C/c1ccccc1)/C=N/n1c(-c2ccncc2)n[nH]c1=S was read as A3A deaminase -2, ADAM10 inh 9, A3G deaminase 61*, ADAM17 inh 2, NRP1-CendR mod 18, A3G conf 94* and UDG A3G counter 2.
Cc1ccc(Oc2c(C=O)c3ccccc3n2C)cc1 was read as A3A deaminase -20, ADAM10 inh 4, A3G deaminase -5, ADAM17 inh 0 and NRP1-CendR mod 12.
Screening CN(C)/C=C(/C(=O)c1ccc(Cl)c(Cl)c1)S(C)(=O)=O returned A3A deaminase -2, ADAM10 inh 0, A3G deaminase -4, ADAM17 inh -2 and NRP1-CendR mod 10.
For Cc1nn(Cc2ccc(C(=O)O)o2)c(C)c1[N+](=O)[O-] the results were A3A deaminase -1, ADAM10 inh -1, A3G deaminase 54*, ADAM17 inh -6, NRP1-CendR mod 7, A3G conf 7 and UDG A3G counter -1.
`CC1=C(C(=O)OCc2ccccc2)C(c2ccc([N+](=O)[O-])cc2)NC(=O)N1CCCCCC(=O)O` (centres undefined) gave A3A deaminase -4, ADAM10 inh 5, A3G deaminase -9, ADAM17 inh 0 and NRP1-CendR mod 2.
`COC(=O)C1=C(COc2ccccc2)NC(=O)NC1c1ccc(Cl)cc1` (centres undefined) gave A3A deaminase -2, ADAM10 inh 6, A3G deaminase 48*, ADAM17 inh 4, A3G conf 3 and UDG A3G counter -2.
`Nc1ccccc1Sc1nc2ccccc2[nH]1` gave A3A deaminase 0, ADAM10 inh 19, A3G deaminase 57*, ADAM17 inh 8, NRP1-CendR mod 14 and A3G conf 2.
For S=c1[nH]nc(-c2cccnc2)n1/N=C/c1ccccc1 the results were A3A deaminase -3, ADAM10 inh 4, A3G deaminase 44*, ADAM17 inh 2, NRP1-CendR mod -8, A3G conf 80* and UDG A3G counter -3.
Cc1ccc(S(=O)(=O)N2CCN(C(=O)CSc3ccc(Cl)cc3)CC2)cc1 was read as A3A deaminase -4, ADAM10 inh 11, A3G deaminase -8, ADAM17 inh 1 and NRP1-CendR mod 10.
`O=S1OC(c2ccccc2)c2cc(Cl)ccc21` (centres undefined) gave A3A deaminase 5, ADAM10 inh -7, A3G deaminase 41*, ADAM17 inh -8, NRP1-CendR mod 14 and A3G conf 4.
C[C@H]1COc2cccc(N3CCCC3)c2S(=O)(=O)N1 was read as ADAM10 inh -8 and ADAM17 inh -2.
